This is an account of results in article PMC4336329 (PLoS ONE, 2015).

About 14,000 (4.5%) of roughly 310,000 compounds showed an effect of 50% or more. The effect is printed as a negative number. The entries come from a sample that favours strong results as a whole.
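Further: peak tail current of the secondary pulse compared with the same well before compound.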

The target in the assay is human ether-à-go-go-related gene (hERG) potassium channel (human, UniProt Q12809). The assay can be described thus: primary screen, population patch clamp on CHO cells stably expressing hERG; higher = less effect of the substance.
human ether-à-go-go-related gene (hERG) potassium channel, sequence (Q12809 whole entry, looked up): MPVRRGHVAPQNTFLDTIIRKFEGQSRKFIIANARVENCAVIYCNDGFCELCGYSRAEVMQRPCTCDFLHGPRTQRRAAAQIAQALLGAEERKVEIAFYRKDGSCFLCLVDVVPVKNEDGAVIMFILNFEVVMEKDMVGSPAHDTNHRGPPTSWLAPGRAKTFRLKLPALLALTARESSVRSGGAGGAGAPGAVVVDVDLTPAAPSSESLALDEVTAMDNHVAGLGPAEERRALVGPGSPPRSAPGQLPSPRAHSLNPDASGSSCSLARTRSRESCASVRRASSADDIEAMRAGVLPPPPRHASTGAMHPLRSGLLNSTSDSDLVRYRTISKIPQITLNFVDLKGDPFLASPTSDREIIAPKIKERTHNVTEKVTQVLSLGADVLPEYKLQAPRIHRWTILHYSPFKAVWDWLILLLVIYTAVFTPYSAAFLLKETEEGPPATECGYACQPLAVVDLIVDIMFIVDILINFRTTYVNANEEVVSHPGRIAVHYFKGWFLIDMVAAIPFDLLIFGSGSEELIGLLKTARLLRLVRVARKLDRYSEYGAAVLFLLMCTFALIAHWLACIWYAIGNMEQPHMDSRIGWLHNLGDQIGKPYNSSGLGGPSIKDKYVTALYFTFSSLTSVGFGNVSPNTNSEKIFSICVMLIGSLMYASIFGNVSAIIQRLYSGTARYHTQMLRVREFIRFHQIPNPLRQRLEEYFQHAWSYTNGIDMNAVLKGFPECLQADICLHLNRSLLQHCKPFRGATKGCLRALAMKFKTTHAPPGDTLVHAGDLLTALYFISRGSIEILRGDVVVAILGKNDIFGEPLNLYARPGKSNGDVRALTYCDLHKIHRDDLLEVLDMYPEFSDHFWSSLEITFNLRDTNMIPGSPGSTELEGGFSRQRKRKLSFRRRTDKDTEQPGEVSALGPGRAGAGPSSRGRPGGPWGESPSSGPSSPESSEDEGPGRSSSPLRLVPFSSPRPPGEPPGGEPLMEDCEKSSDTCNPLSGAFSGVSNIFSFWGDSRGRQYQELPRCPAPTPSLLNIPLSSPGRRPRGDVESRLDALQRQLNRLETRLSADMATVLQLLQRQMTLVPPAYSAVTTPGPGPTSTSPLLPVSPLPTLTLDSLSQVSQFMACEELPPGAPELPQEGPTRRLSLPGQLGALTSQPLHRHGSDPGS
As for `CCCn1cnc2cc(NCc3cccc(OC)c3O)ccc21`, the “hERG current change (%, negative = inhibition) at 10uM” value is -29.3%.

With `COc1ccc(CNC(=O)C2(CC3CC(c4ccccc4)=NO3)CCN(C(=O)c3cccc(O)c3)CC2)cc1` (stereo not shown), the “hERG current change (%, negative = inhibition) at 10uM” value was -68.2%.

`Cc1cc(=O)[nH]c2nnnn12`: the “hERG current change (%, negative = inhibition) at 10uM” value was 4.44%.

In the case of `CS(=O)(=O)Oc1ccc(/C=C2\C(=N)N3N=C(CC(=O)N4CCOCC4)SC3=NC2=O)cc1Cl`, the “hERG current change (%, negative = inhibition) at 10uM” value is listed as -2.27%.

As for `O=C(/C=C/c1cn(-c2ccccc2)nc1-c1cccnc1)N1CCCCC1`, the “hERG current change (%, negative = inhibition) at 10uM” value is on record as -49.7%.

As to `O=[N+]([O-])c1ccc(-c2ccccc2)c([As](=O)(O)O)c1`, the “hERG current change (%, negative = inhibition) at 10uM” value is 11.9%.

`CCOC(=O)N1CCC(NC(=O)CSCc2nc(-c3ccc(OC)c(OC)c3)oc2C)CC1`: the “hERG current change (%, negative = inhibition) at 10uM” value is reported as -2.5%.

On to `Nc1nnc(SCC(=O)Nc2cccc(S(=O)(=O)N3CCOCC3)c2)s1`, for which the “hERG current change (%, negative = inhibition) at 10uM” value is recorded as 24.1%.

Consider `O=C(O)C(=O)O.c1ccc(-c2cc(N3CCOCC3)nc3ccccc23)cc1`, for which the “hERG current change (%, negative = inhibition) at 10uM” value is given as -11.6%.

For `Cc1ccc(S(=O)(=O)NC2CCCC2)cc1C(N)=O`, the “hERG current change (%, negative = inhibition) at 10uM” value is given as 20.1%.

Take `COc1ccc(C(C)(C)C)cc1NC(=O)CN1C(=O)C(=O)N(Cc2ccco2)C1=O`: the “hERG current change (%, negative = inhibition) at 10uM” value came to 2.86%.

Turning to `CCCCCn1c(=O)[nH]c2cc(C(=O)N3CCN(C(=O)OCC)CC3)ccc2c1=O`, the “hERG current change (%, negative = inhibition) at 10uM” value was found to be -9.61%.

On to `COc1ccc2c(C)c(CC(=O)N3C[C@H]4C[C@@H](C3)c3cccc(=O)n3C4)c(=O)oc2c1C`, for which the “hERG current change (%, negative = inhibition) at 10uM” value is -3.48%.

With `CC1CC(C)CN(CCOCCSc2ccccc2)C1.O=C(O)C(=O)O` (stereo not shown), the “hERG current change (%, negative = inhibition) at 10uM” value is given as -45.1%.

Turning to `Cc1ccc(S(=O)(=O)N2CCN(c3nc(CN4CCCC4)nc4sc(C)c(C)c34)CC2)cc1`, the “hERG current change (%, negative = inhibition) at 10uM” value is on record as -77.7%.

In the case of `Cc1ccccc1NC(=O)CN1C(=O)NC(C)(c2ccc3c(c2)OCO3)C1=O` (stereo not shown), the “hERG current change (%, negative = inhibition) at 10uM” value is listed as 9.53%.

For `O=C(CN1CCN(c2ccc(F)cc2)CC1)NCc1ccc(Cl)cc1`, the “hERG current change (%, negative = inhibition) at 10uM” value is reported as -62.7%.

Consider `O=C(Nc1cccc(-n2cnnn2)c1)c1ccc(C(F)(F)F)cc1`, for which the “hERG current change (%, negative = inhibition) at 10uM” value is -15.3%.

On to `CC(C)C(NC(=O)c1c(F)cccc1F)C(=O)N1CCN(c2ccccc2F)CC1` (stereo not shown), for which the “hERG current change (%, negative = inhibition) at 10uM” value is listed as -1.76%.

Take `O=C(NCC(c1ccco1)N1CCCC1)c1ccccc1F` (stereo not shown): the “hERG current change (%, negative = inhibition) at 10uM” value is listed as 3.76%.

Take `CCOC(=O)c1c(NC(=O)C(C)N2CCN(S(=O)(=O)c3cccs3)CC2)sc2c1CCC(C)C2` (stereo not shown): the “hERG current change (%, negative = inhibition) at 10uM” value is listed as 6.72%.

As for `CCOC(=O)c1cnc(Nc2ccc(OCC)cc2)nc1C`, the “hERG current change (%, negative = inhibition) at 10uM” value came out at 12.6%.

Consider `CCCc1cc(=O)oc2cc(C)cc(OC(C)C(=O)NCc3ccccn3)c12` (stereo not shown), for which the “hERG current change (%, negative = inhibition) at 10uM” value is on record as -8.3%.

As for `CC(=O)c1cc2c(C)cc(=O)oc2cc1O`, the “hERG current change (%, negative = inhibition) at 10uM” value is on record as 1.77%.

In the case of `CCc1cccc2c(C(=O)COC(=O)c3nccnc3N)c[nH]c12`, the “hERG current change (%, negative = inhibition) at 10uM” value was -5.69%.

Take `C=CCOc1ccccc1CN1CCC(Oc2cc(C(=O)NC3CC3)ccc2OC)CC1`: the “hERG current change (%, negative = inhibition) at 10uM” value is on record as -72.2%.

With `Cc1ccccc1S(=O)(=O)Cc1ccc(C(=O)NC2CCCCC2)o1`, the “hERG current change (%, negative = inhibition) at 10uM” value is -1.84%.

As for `CCN1CCCC1CNC(=O)c1ccc(Sc2ccccc2Cl)c([N+](=O)[O-])c1` (stereo not shown), the “hERG current change (%, negative = inhibition) at 10uM” value was -64.1%.

`Cc1nc(N2CCN(c3ccccn3)CC2)c2c(C)c(C(=O)Nc3ccccc3F)sc2n1`: the “hERG current change (%, negative = inhibition) at 10uM” value is -55.3%.

Take `COc1ccc(N2CC(C(=O)Nc3c(C(N)=O)oc4ccccc34)CC2=O)cc1` (stereo not shown): the “hERG current change (%, negative = inhibition) at 10uM” value came to -15%.

Consider `CN1CCN(C(=O)c2ccc(Cl)cc2)CC1`, for which the “hERG current change (%, negative = inhibition) at 10uM” value is listed as 8.8%.

On to `COCCN1CCN(Cc2cn(C)nc2-c2ccc(Oc3ccccc3)cc2)CC1`, for which the “hERG current change (%, negative = inhibition) at 10uM” value is on record as -65.2%.

For `CC(=O)O[C@@H]1C[C@H]2C(C)(C)C(=O)C=C[C@]2(C)[C@H]2CC[C@@]3(C)[C@H](c4ccoc4)OC(=O)[C@H]4O[C@]43[C@@]21C`, the “hERG current change (%, negative = inhibition) at 10uM” value is -43.1%.

With `CC(C)CC[n+]1ccccc1/C=C/c1ccc(N(C)C)cc1.[I-]`, the “hERG current change (%, negative = inhibition) at 10uM” value was -71.3%.

Regarding `CCCCn1c(SC(C)C(=O)NCC2CCCO2)nc2cc(C(=O)OC)ccc2c1=O` (stereo not shown), the “hERG current change (%, negative = inhibition) at 10uM” value worked out at -44.9%.

As for `Cc1ccc(-n2cnc3scc(-c4cccs4)c3c2=O)cc1`, the “hERG current change (%, negative = inhibition) at 10uM” value worked out at 3.67%.

With `Cc1ccc(C(=O)NCCc2nnc3ccc(SCC(=O)N4CCCCC4)nn23)cc1`, the “hERG current change (%, negative = inhibition) at 10uM” value is listed as 4.02%.

As to `CCC1CCCCN1Cc1ccc(OC)c(C)c1C` (stereo not shown), the “hERG current change (%, negative = inhibition) at 10uM” value is on record as -31.2%.

As to `CCN1C2=NCCCN2c2ccccc21.Cl`, the “hERG current change (%, negative = inhibition) at 10uM” value is 1.64%.

For the compound `O=C(Nc1ccc(Cl)cc1C(F)(F)F)C(Sc1cccc[n+]1[O-])c1ccccc1` (stereo not shown), the “hERG current change (%, negative = inhibition) at 10uM” value is -81.3%.

Turning to `Cc1cc(C)c2nc(SCC#N)cc(C)c2c1`, the “hERG current change (%, negative = inhibition) at 10uM” value is 13.5%.

Turning to `O=C(NCCN1CCN(c2ccccc2)CC1)c1cccn2c(=O)c3ccccc3nc12`, the “hERG current change (%, negative = inhibition) at 10uM” value is on record as -63%.

As to `CC(C)CNC(=O)c1c(N)n(Cc2ccco2)c2nc3ccccc3nc12`, the “hERG current change (%, negative = inhibition) at 10uM” value is on record as -14.1%.

As to `Cc1ccc(-c2ccc(C(=O)NCCCNC(=O)c3cnccn3)o2)cc1Cl`, the “hERG current change (%, negative = inhibition) at 10uM” value worked out at 25.5%.

`Cc1ccc(N2C(=O)NC(=O)C(CCc3ccccn3)(Cc3ccc(F)cc3)C2=O)cc1` (stereo not shown): the “hERG current change (%, negative = inhibition) at 10uM” value was 12.9%.

With `CCOC(=O)CSc1ncc(-c2ccc([N+](=O)[O-])cc2)[nH]1`, the “hERG current change (%, negative = inhibition) at 10uM” value was -61%.

For the compound `COCCN(C(=O)C1CC(=O)N(Cc2ccccc2)C1)c1nc(-c2ccc([N+](=O)[O-])cc2)cs1` (stereo not shown), the “hERG current change (%, negative = inhibition) at 10uM” value was -29.7%.

In the case of `Cc1nn(-c2ccccc2)c2nc(-c3ccccc3)cc(C(=O)N3CCOCC3)c12`, the “hERG current change (%, negative = inhibition) at 10uM” value is recorded as -25.9%.

For `CC(=O)c1ccc(NC(=O)COC(=O)c2ccccc2Sc2ccccc2C#N)cc1`, the “hERG current change (%, negative = inhibition) at 10uM” value is listed as 18%.

Turning to `COc1ccc(S(=O)(=O)N2CCCCC2)cc1NC(=O)c1cccs1`, the “hERG current change (%, negative = inhibition) at 10uM” value was found to be 32.3%.

For `CCN(CC)S(=O)(=O)c1ccc2c(c1)c(=O)c(C(=O)NCCc1ccccc1)cn2C`, the “hERG current change (%, negative = inhibition) at 10uM” value was -0.204%.

For the compound `O=C(NCc1cccnc1)c1nc(-c2ccccc2)n(-c2ccccc2)n1`, the “hERG current change (%, negative = inhibition) at 10uM” value turned out to be -14.7%.

For the compound `CC(=O)N1CCN(Cc2nc(C(c3ccccc3)c3ccccc3)no2)CC1`, the “hERG current change (%, negative = inhibition) at 10uM” value came to 10.8%.

On to `C=CCn1c(=O)c2ccccc2n2c(SCC(=O)Nc3sc(C)c(CC)c3C(=O)OCC)nnc12`, for which the “hERG current change (%, negative = inhibition) at 10uM” value is listed as 6.96%.

For `CC[n+]1c(/C=C/c2ccc(OC(C)=O)c(OC)c2)ccc2ccccc21.[I-]`, the “hERG current change (%, negative = inhibition) at 10uM” value was -4.85%.

For `O=S(=O)(Nc1ccc(N2CCOCC2)cc1)c1ccc2ccccc2c1`, the “hERG current change (%, negative = inhibition) at 10uM” value was 3.3%.

As to `COc1cc(C(=O)NCC(c2ccco2)N2CCCC2)ccc1OCc1ccccc1` (stereo not shown), the “hERG current change (%, negative = inhibition) at 10uM” value is given as -40.5%.

`O=C(Nc1ccc(-c2ccccc2)cc1)c1ccc2c(c1)S(=O)(=O)c1ccccc1C2=O`: the “hERG current change (%, negative = inhibition) at 10uM” value is given as 7.7%.
